# Source: PubChem (NMMLSC)
# Autofluor counter = compound fluorescence in toxin protease inhibitor counterscreen; compound autofluorescence counterscreen, microsphere flow cytometry; stronger effect = higher value; fluorescence intensity (no concentration beside the values); 360,000 tested, 3.1% active; AID 624483; in the data active = fluorescence intensity above about 16000; inconclusive = no clear call, values can overlap the other calls
# Anthrax LF prot = blocks Bacillus anthracis lethal factor protease | inhibition, % at 10 µM | 360,000 tested, 0.12% active | P15917 | multiplex microsphere protease cleavage assay, LF | AID 588501; note: plate controls were buffer without enzyme for full effect and enzyme alone for no effect
# Target sequence (P15917 whole entry, looked up): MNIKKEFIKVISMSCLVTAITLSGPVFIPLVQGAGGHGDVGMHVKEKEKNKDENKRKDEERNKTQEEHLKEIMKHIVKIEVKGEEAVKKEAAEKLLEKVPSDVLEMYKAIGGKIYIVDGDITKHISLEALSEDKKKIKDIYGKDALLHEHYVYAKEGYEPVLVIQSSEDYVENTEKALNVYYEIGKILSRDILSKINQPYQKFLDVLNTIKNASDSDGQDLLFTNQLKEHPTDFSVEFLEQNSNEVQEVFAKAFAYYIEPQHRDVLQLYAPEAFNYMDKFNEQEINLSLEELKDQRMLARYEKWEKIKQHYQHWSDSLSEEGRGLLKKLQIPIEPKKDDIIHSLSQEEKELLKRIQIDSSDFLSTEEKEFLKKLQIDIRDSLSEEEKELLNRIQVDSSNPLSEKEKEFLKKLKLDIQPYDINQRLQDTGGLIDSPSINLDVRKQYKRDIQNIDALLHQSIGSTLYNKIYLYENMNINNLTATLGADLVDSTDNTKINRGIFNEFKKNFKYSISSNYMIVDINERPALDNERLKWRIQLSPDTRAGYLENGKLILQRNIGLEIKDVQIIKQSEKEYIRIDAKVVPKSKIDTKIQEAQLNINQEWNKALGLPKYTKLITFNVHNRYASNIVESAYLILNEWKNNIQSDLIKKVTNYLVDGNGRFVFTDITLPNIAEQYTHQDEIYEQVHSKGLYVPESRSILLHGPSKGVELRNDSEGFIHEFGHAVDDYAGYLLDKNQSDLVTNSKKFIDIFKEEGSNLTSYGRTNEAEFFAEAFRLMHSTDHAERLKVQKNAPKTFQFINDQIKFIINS
# BoNT F protease = blocks Botulinum neurotoxin F light chain protease; inhibition, % at 10 µM; AID 588497; Multiplex microsphere protease cleavage assay, flow cytometry; 360,000 tested, 0.22% active; in the data active = inhibition above about 35%, passing the limit was not always enough; inconclusive = no clear call, values can overlap the other calls; note: plate controls were buffer without enzyme for full effect and enzyme alone for no effect
# BoNT A protease = BoNT A light chain protease inhibition. 360,000 tested, 0.17% active. AID 588499. inhibition, % at 10 µM. multiplex microsphere protease substrate cleavage, flow cytometry; note: plate controls were buffer without enzyme for full effect and enzyme alone for no effect
# Starred values were filed as active, the others as inactive; ? = inconclusive. A selection: hits, their analogues and other compounds. The true share with any hit is near 3.5%. Cut-off read from the data, not from the text of the source, unless noted: active = inhibition above about 30%; inconclusive = no clear call, values can overlap the other calls; inactive = below that.
SMILES,Autofluor counter,Anthrax LF prot,BoNT F protease,BoNT A protease
Cc1ccc(C(=O)/C=C/c2cn(CN3CCN(C)CC3)c3ccccc23)cc1,22519*,0.6,-2.4,1.2
COc1ccc(C(CNC(=O)c2ccccc2C)N2CCCC2)cc1 (stereo not drawn),9687,6.2,15.6,-0.2
COc1cc(C2CC(=O)N(CC(=O)NCC3CCCO3)c3ccccc3S2)cc(OC)c1OC (stereo not drawn),2706,0.7,-1.1,-0.4
O=C(O)CC(NC(=O)CCc1ccccc1)c1ccc(Cl)cc1 (stereo not drawn),4092,12.0,-4.5,-3.1
CC1=C(C(=O)Nc2ccccc2C)C2(CCCC2)C(C(N)=O)C(=O)N1 (stereo not drawn),19911*,2.2,-4.6,-0.5
C=CCn1c(Cc2csc(N)n2)nnc1SCC(=O)OCC,22718*,0.5,-2.5,1.9
CC[C@H](C)[C@@H](CO)NC(=O)[C@H]1O[C@@H](n2ccc(=O)[nH]c2=O)[C@H](O)[C@@H]1O,5133,0.5,1.4,-0.3
OC1(c2ccc(F)cc2)CCNC1 (stereo not drawn),23064*,-1.4,-0.9,0.1
Cc1cc(Cl)ccc1-c1cc2nc(NCCCN(C)C)n(C)c(=O)c2s1,3499,-2.4,-3.4,0.2
O=C(O)C(SC(C(=O)O)c1ccccc1)c1ccccc1 (stereo not drawn),2811,-0.5,-3.6,-0.2
COc1cc2c(cc1OC)CN(CC(=O)Nc1ccc(C)cc1)CC2,20583*,-2.3,-2.1,0.4
CCCOc1ccc(/C=c2\sc3ncnn3c2=O)cc1,4162,-4.2,1.0,0.6
C[C@H](CO)N1C[C@H](C)[C@@H](CN(C)C(=O)c2ccccc2)OCc2cnnn2CCCC1=O,3770,0.6,-3.1,-0.4
CCOc1ccc(OCC)c(S(=O)(=O)N2CCCCC2C)c1 (stereo not drawn),16721*,-0.5,-1.7,0.0
O=C(CN1c2cccc3cccc(c23)S1(=O)=O)N1CCOCC1,16664*,3.3,-2.0,-0.6
COc1ccc(-c2cnc3c(NC(C)=O)cc(-c4ccc(C(=O)N5CCOCC5)cc4)cn23)cc1OC,4212,-9.3,-9.2,-0.3
CC(O)(CS(=O)(=O)Cc1ccccc1)C(=O)Nc1ccc(C(F)(F)F)cc1 (stereo not drawn),23000*,1.2,-2.0,?
Cc1ccccc1C(=O)NC1CCCCCCC1,3657,-2.5,29.8,0.1
COc1ccccc1N(C(=O)c1snc(C(N)=O)c1N)C(C(=O)NC1CCCC1)c1ccco1 (stereo not drawn),23621*,-0.9,-1.7,-1.1
O=C(CSc1ncnc2nc[nH]c12)NCCc1ccccc1,3124,-6.9,3.6,-0.6
COCCNCCCOc1ccc(Cl)cc1Br,2530,-1.0,1.1,1.0
C=CCn1c(CCNC(=O)c2cccs2)nnc1SCC(=O)Nc1cccc(C(C)=O)c1,3386,-2.8,-8.9,-0.5
C=CCn1c(SCc2ccc(C#N)cc2)nnc1-c1cccc(OC)c1,3591,-1.7,15.9,-0.1
OC(Cc1ccnc2ccccc12)C(Cl)(Cl)Cl (stereo not drawn),4067,-0.5,-0.3,0.2
CS(=O)(=O)N1CCN(C(=O)c2ccc(Br)s2)CC1,20324*,-0.9,1.7,1.2
SMILES,Autofluor counter,Anthrax LF prot,BoNT F protease,BoNT A protease
O=C(NNS(=O)(=O)c1ccc([N+](=O)[O-])cc1)C(=O)Nc1cccc(C(=O)O)c1,4585,0.3,5.8,-0.2
O=C(NCCc1ccccc1)C(c1ccccc1)N(C(=O)c1csnn1)C1CC1 (stereo not drawn),3597,-7.4,-3.2,0.1
CN(C(=O)c1ccc(NC(=O)Cc2cccc(NC(=O)C3CCN(C(=O)C4CCCCC4)CC3)c2)cc1)C1CCCC1,3083,7.2,0.7,0.8
CCOC(=O)C1=CNS(=O)(=O)NC1c1ccc(C(=O)OC)cc1 (stereo not drawn),2970,-5.1,-4.1,0.1
COc1ccc(-c2cn3cccnc3n2)cc1NC(=O)c1ccc(Br)o1,20830*,-1.6,-1.6,-0.4
C/C=C/Cn1c(Br)nc2c1c(=O)[nH]c(=O)n2C,22506*,-3.6,1.0,0.7
O=C1C=C(c2cccc(CO)c2)C[C@@H](c2ccc3c(c2)OCO3)C1,3954,-2.2,1.3,-0.5
CC1CCCCC12NC(=O)N(CC(=O)NCc1ccco1)C2=O (stereo not drawn),3615,-1.4,2.2,-0.1
O=C1C2C3C=CC(C3)C2C(=O)N1c1n[nH]c(-c2ccccc2)n1 (stereo not drawn),23080*,-10.0,0.0,-0.9
O=C(Cn1c2[n+](c3ccc(C(F)(F)F)cc31)CCCCC2)Nc1ccccc1,2958,-1.1,-0.2,1.2
CCOC(=O)CC(=O)c1sc2c(c1N)c(=O)[nH]c(=O)n2-c1ccc(OC)cc1,4292,-4.4,1.9,-0.6
Cc1cnc(NC(=O)C2CCCO2)s1 (stereo not drawn),16597*,-2.0,-2.2,?
Cc1ccc(CN2CCN(CC3CC4C=CC3C4)CC2)cc1 (stereo not drawn),2982,3.1,-1.2,0.1
COc1ccc(S(=O)(=O)N2CCC3CC2c2cc(-c4ccc5c(c4)OCO5)ccc23)cc1 (stereo not drawn),6099,-4.3,-0.5,-0.5
C(=N\n1cnnc1)/c1ccc2ncccc2c1,20485*,-3.5,7.9,?
Cc1ncc(S(=O)(=O)c2ccccc2)c(-c2ccccc2)n1,3353,-4.7,-1.9,-0.5
COc1ccc(-c2nc3nc(C)c(Cc4ccccc4)c(=O)n3[nH]2)cc1,22311*,-1.3,0.2,0.1
COc1ccc(C(O)Cc2nccn2C)cc1 (stereo not drawn),5772,-4.2,2.0,-0.2
OCCNCCCOc1ccc(Cl)cc1Br,22475*,-4.5,-1.4,0.5
C(=N\n1cnc2ccccc21)/c1cccnc1,22275*,-1.6,0.9,1.2
CCOC(=O)c1ccc(NC(=O)COc2ccc(S(=O)(=O)NC(C)CC)cc2)cc1 (stereo not drawn),9904,-1.3,-5.1,-1.6
Nc1[nH]ncc1S(=O)(=O)c1ccccc1,3703,12.8,-5.0,-2.2
COc1ccc(C(=O)NC(=S)Nc2cccc(Cl)c2N2CCOCC2)cc1[N+](=O)[O-],9538,-1.5,0.1,0.2
CN(C(=S)Nc1ccccc1F)C1(c2ccccc2Cl)CCCCC1=O (stereo not drawn),20195*,-5.2,-4.1,-1.4
O=C(Nc1c(Cl)cc(Cl)cc1-c1nc2ccccc2s1)c1ccc(Br)o1,17431*,-0.1,-5.5,?
SMILES,Autofluor counter,Anthrax LF prot,BoNT F protease,BoNT A protease
O=C(Cc1cccs1)N1CCN(S(=O)(=O)c2ccc(Br)cc2)CC1,2233,0.8,1.2,-0.2
CC1(C)NC(=O)N(CCOCCOc2ccc3ccccc3c2Br)C1=O,21501*,-0.7,-9.5,-6.4
O=C(COC(=O)/C=C/c1cccc(Br)c1)NC1CCCCCC1,3014,-12.8,1.2,0.0
CN1C(=O)NC(=O)C2(Cc3ccccc3N3CCOCC32)C1=O (stereo not drawn),17659*,2.7,-5.5,?
Cc1cc(C)c2c(CN3CCN(C)CC3)cc(=O)oc2c1,16812*,-0.9,-5.2,-2.3
CCCS(=O)(=O)c1nnnn1-c1cccc(OC)c1,19154*,-1.2,0.4,0.9
O=C(CCN1C(=O)/C(=C/C=C/c2ccccc2)SC1=S)Nc1nc2ccccc2s1,2563,28.4,20.3,56.5*
O=C(CSc1cccc[n+]1[O-])Nc1cccc(Oc2ccccc2)c1,3999,-4.3,-5.4,-0.8
CCc1ccccc1N1CCN(S(=O)(=O)c2cc(OC)ccc2OC)CC1,23647*,-5.9,-2.2,?
COc1cc2cc(C(c3nnnn3C3CCCC3)N3CCCCCC3)c(=O)[nH]c2cc1OC (stereo not drawn),20987*,-0.1,-3.9,-0.7
Cc1ccccc1NC(=S)NNC(=O)c1ccco1,5501,0.4,9.1,0.9
Cc1cc(C)c2c(CN3CCN(c4ccccc4F)CC3)cc(=O)oc2c1,4197,-8.5,9.1,-0.6
